Assay outcomes from PubChem.
An excerpt weighted towards active compounds, which were near 11% of everything screened.
AmpC detergent: blocks E. coli AmpC beta-lactamase in detergent assay; Potency, µM (series often up to 114 µM), without a hit: at the highest dose activity change, negative = inhibition, most hits filed as inhibitors; 370,000 compounds, 0.041% hits; AmpC hydrolysis of nitrocefin, absorbance 480 nm, 0.01% Triton; P00811; AID 485294;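 also: 0% = no-compound wells and -100% = no-enzyme wells; nearly all actives have a fitted effect of over 25% in size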
Target sequence (P00811 whole entry, looked up): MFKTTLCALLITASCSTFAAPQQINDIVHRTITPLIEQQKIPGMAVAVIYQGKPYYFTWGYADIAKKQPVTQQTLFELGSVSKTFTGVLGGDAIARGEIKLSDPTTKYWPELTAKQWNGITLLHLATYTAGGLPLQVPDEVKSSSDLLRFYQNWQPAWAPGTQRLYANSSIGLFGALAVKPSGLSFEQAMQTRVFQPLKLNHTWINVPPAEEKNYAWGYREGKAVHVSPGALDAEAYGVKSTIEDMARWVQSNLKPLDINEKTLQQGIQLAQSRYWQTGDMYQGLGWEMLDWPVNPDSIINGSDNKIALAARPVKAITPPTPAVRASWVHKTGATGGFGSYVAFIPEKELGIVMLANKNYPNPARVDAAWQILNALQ
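20 mM phosphate pH 7.0 + 0.01% (detergent screen) or 0.0001% Triton X-100; 5.3 nM AmpC reagent; cpd preinc 15 min RT; nitrocefin (800 uM stock) to start; A480 q20 s × 4 min; Activity was normalised to no-enzyme and no-compound control wells.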
Pf growth 48h: P. falciparum growth inhibition at 48 hours (one generation) | P. falciparum luciferase growth in erythrocytes, 48 h | Potency, µM (highest dose often 28.7 µM), for the others: at the top dose activity change, negative = inhibition, most hits filed as inhibitors | 310,000 compounds, 5.9% hits
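Read-out is firefly luciferase luminescence from an integrated reporter in P. falciparum, so falling signal marks reduced parasite growth. Infected erythrocytes were at 2% hematocrit and 0.1% parasitemia (final) in Albumax-supplemented RPMI 1640.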
Pf growth 96h: P. falciparum growth inhibition at 96 hours. Potency, µM (doses to about 28.7 µM), for the others: top-dose activity change, negative = inhibition, usual class: inhibitors. P. falciparum luciferase reporter growth, 96 h. 320,000 compounds, 6.9% hits
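Plates of compound plus infected erythrocytes (2% hematocrit, 0.05% parasitemia final) incubate 96 hours, 37 C, 5% CO2. Detection reagent added; reduced luminescence from the parasites' luciferase reporter flags inhibition.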
AmpC no deterg: inhibitors of E. coli AmpC beta-lactamase without detergent; Potency, µM (titrated, usually from 57.1 µM), for inactives: top-dose activity change, negative = inhibition, usual class: inhibitors; AmpC nitrocefin hydrolysis, absorbance 480 nm, 0.0001% Triton; P00811; AID 485341; 330,000 compounds, 0.52% hits;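 also: plate controls were no compound for no effect and no enzyme for full effect; nearly all actives have a fitted effect of over 20% in size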
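20 mM phosphate pH 7.0 + 0.01% (detergent screen) or 0.0001% Triton X-100; 5.3 nM AmpC reagent; cpd preinc 15 min RT; nitrocefin (800 uM stock) to start; A480 q20 s × 4 min; Activity was normalised to no-enzyme and no-compound control wells.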
AMA1 RON2 block: AMA1-RON2 (P. falciparum) interaction inhibition. AlphaScreen AMA1-biotinylated RON2 peptide binding. 360,000 compounds, 0.2% hits. AID 720542. Potency, µM (top dose mostly 58.2 µM), for the others: top-dose activity change, negative = inhibition, actives largely listed as inhibitors;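 also: 0% = vehicle wells and -100% = peptide control; nearly all actives have a fitted effect of over 45% in size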
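AMA1 (3D7) with his tag at 25 nM final met compounds first, then biotinylated RON2 peptide at 25 nM; detection used donor plus acceptor beads, 10 µg/mL apiece, read by AlphaScreen after 30 min at room temperature.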
HCV inh: blocks hepatitis C virus; 340,000 compounds, 3.4% hits; Huh7.5.1 HCVcc-Cre infection, luciferase reporter, 44 h; Potency, µM (titrated, usually from 41.8 µM), for the others: at the highest dose activity change, negative = inhibition, most hits filed as inhibitors
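A cell-based infection assay in which seeded cells (1,000 per well) receive test compound after 4 h, are inoculated with HCVcc-Cre at approximately 0.5 moi, and are incubated 44 h before luminescence detection.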
Starred values were filed as active, the others as inactive; ? = inconclusive; / = no result given; [ ] = another dose, or the depositor's remark. Calls follow the shape of the dose curve; as a rule, active = well fitted curve in the direction sought with a large enough effect; inconclusive = small, poorly fitted or top-dose-only effect, or another doubt; inactive = no such curve, though single readings can be large; an effect the other way counts as inactive or inconclusive. Unless noted, % is scaled to controls: 0 for no effect and ±100 for the full control effect; potency is read from the fitted curve at half-maximal effect.

SMILES | AmpC detergent | Pf growth 48h | Pf growth 96h | AmpC no deterg | AMA1 RON2 block | HCV inh
CCCCOC(=O)c1ccc(NC(=O)CSc2nc3c(c(=O)[nH]2)CCCC3)cc1 | -9% | / | / | / | / | /
CCc1ccc(NC(=O)CSc2nc(C)c(C(=O)Nc3ccccc3)c(-c3ccc(OC)c(OC)c3)c2C#N)cc1 | 14% | / | / | / | / | /
Cc1cc(C)c2c(CC(=O)Nc3nnc(C(C)C)s3)coc2c1 | -3% | / | / | / | / | /
C/C=C/c1ccc(OCC(=O)Nc2cc(Cl)ccc2-n2cncn2)c(OC)c1 | -13% | ? | 12µM* | ? | -13% | ?
O=C1CN(C(=O)COC(=O)c2ccc(Cl)c(S(=O)(=O)N3CCCCC3)c2)c2ccccc2N1 | / | / | / | -34% | -3% | 0%
COc1ccc(NC(=O)COc2cccc(-n3cnnn3)c2)cc1 | 1% | 29% | 10µM* | 0% | -9% | -3%
NC(=O)c1ccsc1NC(=O)COC(=O)COc1ccccc1F | -3% | 4% | 2% | -24% | 15% | -2%
Cc1oc(C(C)(C)C)cc1C(=O)N1CCN(C(c2ccccc2)c2ccccc2)CC1 | -8% | 5.9µM* | 12µM* | 91% | -17% | -24%
O=C1OC(/C(=C\Nc2cc(Cl)ccc2O)[N+](=O)[O-])c2ccccc21 (centres undefined) | ? | 10µM* | ? | -40% | 32% | -25%
CN1c2ccc([N+](=O)[O-])cc2CC2(C(=O)NC(=O)NC2=O)C1c1ccccc1 (centres undefined) | -11% | ? | ? | 4µM* | -22% | 14%
O=C(Oc1ccc(Cl)c2cccnc12)c1ccco1 | -3% | 12µM* | 74% | -10% | -5% | ?
O=C(O)Cn1cc(F)c(=O)[nH]c1=O | / | / | / | / | -7% | -13%
CN(C(=O)c1cccc(NC(=O)Cc2cccc(NC(=O)C3CCCN(C(=O)CCc4ccccc4)C3)c2)c1)C1CCC1 (centres undefined) | / | / | / | / | -3% | 3.5µM*
CCOc1ccccc1NC(=S)Nc1ccccc1F | 5% | 1% | 13µM* | ? | 0% | 6%
CC(C)(C)c1ccc(/C=C/C(=O)c2ccc(NC3=NCCCS3)cc2)cc1 | -3% | 17µM* | ? | 49% | -6% | 11µM*
CCOC(=O)N1CCN(C(=O)Nc2cccc(Cl)c2)CC1 | 2% | / | 12µM* | -8% | 3% | 12%
COc1cccc(NC(=O)CSC2=Nc3ccccc3N=C(c3ccc(F)cc3)C2)c1 | 24% | / | / | / | / | /
CSc1cccc(NC(=O)CN(C)S(=O)(=O)c2ccc3c(c2)CCCN3C(C)=O)c1 | 1% | / | / | / | / | /
O=C(/C=C/c1ccc(Cl)cc1)NC(=S)Nc1ccc(N2CCOCC2)c(Cl)c1 | 0% | 0% | 10µM* | -26% | 1%[2.32 µM] | 3%
Cc1cc(C)cc(N2CCn3c2nc2c3c(=O)n(CCCc3ccccc3)c(=O)n2C)c1 | 22% | / | / | / | / | /
O=C(Nc1nc(-c2cccs2)cs1)c1cccc(S(=O)(=O)N2CCCCC2)c1 | 2% | ? | ? | -25% | ? | 11µM*
Cc1ccc(CNC(=O)c2cc3c(=O)n(Cc4ccco4)ccc3nc2C)cc1 | 4% | / | / | / | / | /
CC[C@@H]1CC=C[C@H]2[C@H]1C(=O)N(Cc1ccccc1)[C@H]2c1ccc2ccccc2c1 | 4% | 13µM* | ? | -6% | / | /
COc1ccccc1CNC(=O)Nc1ccc2c(c1)N(C)C(=O)c1ccccc1S2 | -7% | / | / | / | / | /
CCOC(=O)c1noc2nc(C)n(Cc3cccc(C#N)c3)c(=O)c12 | -5% | / | / | / | / | /
